Laboratory results reported in PubChem BioAssay AID1865 (National Center for Advancing Translational Sciences (NCATS), 2009).
Several values for one entry are separate records, joined by “and”; a condition that tells them apart may be missing. Equal values may be shown once. In all, about 280,000 compounds went through this assay and about 540 (0.19%) were called active. Entries that show only a call come without a potency. About 2% were inconclusive and are not listed. The call rests on the fitted dose curve; in most records, active means well fitted activation curve with a large enough effect; inconclusive means small, poorly fitted or top-dose-only effect; inactive means flat fitted curve, though single readings scatter. The full list was thinned out, with actives kept by preference. More than one record can exist for a structure, and the calls need not agree.

experiment: Quantitative High-Throughput Screen for Regulators of Epigenetic Control; details: murine LDR cells, GFP reporter derepression, 30 h; series mostly up to 53.9 µM; further: nearly all actives have a fitted effect of over 60% in size
Source text: NIH Molecular Libraries Screening Centers Network [MLPCN] NIH Chemical Genomics Center [NCGC] MLSCN Grant: 1 X01 MH079860-01 Assay Provider: Elisabeth D. Martinez, University of Texas SW Medical Center NCGC Assay Overview: The Locus Derepression (LDR) assay detects the derepression or induction of a GFP reporter that is stably integrated in a genomic region of murine cells that is presumably silenced. Transcription of the GFP reporter is controlled by a CMV promoter, which normally is constitutively active. However, this cell line, termed LDR, was selected for lack of constitutive production of GFP. GFP production can be induced by incubating the cells with histone deacetylase or DNA methyltransferase inhibitors (Martinez et al., 2006). Compounds that derepress or induce this reporter locus are identified by enumerating GFP positive cells using a laser-scanning microplate cytometer (Auld et al., 2006). This assay was screened against the MLSMR earlier (AID 597; (Johnson et al., 2008) and has been rescreened here against the expanded collection.
NCGC Assay Protocol Summary: Three hundred LDR cells in 5 uL per well were dispensed into black, clear-bottom 1536-well plates. Twenty-three nL compound was transferred to the assay plate and cells were incubated 30 hours at 37 C. Medium was removed, cells were washed two times with PBS, and GFP-positive cells were enumerated as fluorescent objects between the sizes of 20 to 120 um width and depth using an Acumen Explorer. References Auld, DS, Johnson, RL, Zhang, YQ, Veith, H, Jadhav, A, Yasgar, A, Simeonov, A, Zheng, W, Martinez, ED, Westwick, JK, Austin, CP, Inglese, J (2006). Fluorescent protein-based cellular assays analyzed by laser-scanning microplate cytometry in 1536-well plate format. Methods Enzymol 414: 566-89. Johnson, RL, Huang, W, Jadhav, A, Austin, CP, Inglese, J, Martinez, ED (2008). A quantitative high-throughput screen identifies potential epigenetic modulators of gene expression. Anal Biochem 375: 237-48. Martinez, ED, Dull, AB, Beutler, JA, Hager, GL (2006). High-content fluorescence-based screening for epigenetic modulators. Methods Enzymol 414: 21-36.
Potency means the concentration at half of the fitted maximal effect.

Row | Structure (SMILES) | Potency
1 | COc1cc(Cn2c(N)c(C(=O)NCc3ccco3)c3nc4ccccc4nc32)cc(OC)c1OC | inactive
2 | NC[C@H](O)c1ccc(O)cc1 | inactive
3 | CC(=O)c1c(O)c(C)c(O)c(Cc2c(O)c3c(c(C(=O)/C=C\c4ccccc4)c2O)OC(C)(C)C=C3)c1O | inactive
4 | CN[C@@H]1C[C@H]2O[C@@](C)([C@@H]1OC)n1c3ccccc3c3c4c(c5c6ccccc6n2c5c31)C(=O)NC4 | inactive
5 | N#CC(C#N)=Cc1cc(O)c(O)c([N+](=O)[O-])c1 | inactive and 17.8 µM (active)
6 | CCCCCCCCc1[se]c2ccccc2c1Br | inactive
7 | CC1=CC(=Cc2sc3ccccc3[n+]2C)C=C(C)O1 | 11.2 µM (active)
8 | CC(C)(O)c1[se]c2ccccc2c1I | inactive
9 | Fc1ccc(C(OCCN2CCN(C/C=C\c3ccccc3)CC2)c2ccc(F)cc2)cc1 | inactive
10 | COc1ccccc1-c1[se]c2ccccc2c1I | inactive
11 | C[C@]12CC[C@H](O)C[C@@H]1CC[C@H]1[C@H]2CC[C@]2(C)C(=O)CC[C@@H]12 | inactive
12 | CCOc1ccc(CNC(=O)c2cccc(Nc3nc4ccccc4n4nnnc34)c2)cc1OC | 20 µM (active)
13 | CCCn1c(C(=O)c2ccccc2OC)nc2ccccc21 | inactive
14 | C[C@@]12CC[C@H]3[C@@H](CC[C@]4(O)C[C@H](O)CC[C@@]34C=O)[C@]1(O)CC[C@@H]2C1=CC(=O)OC1 | inactive
15 | CC(C)(Cc1c[nH]c2ccc(Cl)cc12)NCCOc1ccccc1OCC1CC1 | inactive
